This is a sample that favours compounds with a hit; in the whole collection about 5.7% have one here.
JMJD2A Tudor inh – JMJD2A Tudor domain (human) inhibition; O75164; AlphaScreen JMJD2A-Tudor / H3K4me3 peptide binding; Potency, µM (series often up to 114 µM), actives largely listed as inhibitors; 390,000 tested, 4.4% active; AID 504339; further: nearly all actives have a fitted effect of over 50% in size
Target sequence (O75164 whole entry, looked up, the tested form may be a part): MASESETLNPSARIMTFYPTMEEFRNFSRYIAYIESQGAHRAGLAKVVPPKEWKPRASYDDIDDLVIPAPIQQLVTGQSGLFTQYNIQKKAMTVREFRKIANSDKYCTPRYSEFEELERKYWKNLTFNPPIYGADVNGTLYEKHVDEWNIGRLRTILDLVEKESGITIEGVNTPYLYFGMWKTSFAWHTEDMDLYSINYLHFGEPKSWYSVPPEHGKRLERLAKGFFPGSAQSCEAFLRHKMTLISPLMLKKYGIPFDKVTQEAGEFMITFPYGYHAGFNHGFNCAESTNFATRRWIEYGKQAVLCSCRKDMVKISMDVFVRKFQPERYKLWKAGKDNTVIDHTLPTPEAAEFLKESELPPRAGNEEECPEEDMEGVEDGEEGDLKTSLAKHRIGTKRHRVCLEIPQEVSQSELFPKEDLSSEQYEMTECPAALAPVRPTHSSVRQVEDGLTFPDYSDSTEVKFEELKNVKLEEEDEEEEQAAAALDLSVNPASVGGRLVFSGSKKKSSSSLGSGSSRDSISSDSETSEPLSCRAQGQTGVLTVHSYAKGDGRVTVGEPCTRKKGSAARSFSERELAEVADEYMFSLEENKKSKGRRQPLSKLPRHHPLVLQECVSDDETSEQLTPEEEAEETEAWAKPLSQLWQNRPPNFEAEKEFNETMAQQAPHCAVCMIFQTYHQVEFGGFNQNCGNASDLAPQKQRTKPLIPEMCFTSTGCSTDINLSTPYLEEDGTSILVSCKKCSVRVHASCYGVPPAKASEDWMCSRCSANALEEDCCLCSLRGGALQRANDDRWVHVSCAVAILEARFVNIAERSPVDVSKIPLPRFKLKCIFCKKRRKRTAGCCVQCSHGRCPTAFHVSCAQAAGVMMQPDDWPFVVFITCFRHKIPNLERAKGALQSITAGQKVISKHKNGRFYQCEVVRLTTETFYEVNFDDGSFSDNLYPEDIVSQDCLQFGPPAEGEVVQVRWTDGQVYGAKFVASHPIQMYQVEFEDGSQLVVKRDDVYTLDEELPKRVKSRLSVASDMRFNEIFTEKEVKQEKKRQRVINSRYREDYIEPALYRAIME
JMJD2E inh – blocks human JMJD2E demethylase activity; B2RXH2; JMJD2E catalytic domain, FDH-coupled NADH fluorescence (FDH is formaldehyde dehydrogenase); Potency, µM (highest dose often 57.1 µM), usual class: inhibitors; 230,000 tested, 1.6% active; AID 2147; active means well fitted inhibition curve with a large enough effect, not every such curve was filed as active; inconclusive means small, poorly fitted or top-dose-only effect, or another doubt; inactive means no such curve, though single readings can be large or run the other way; further: nearly all actives have a fitted effect of over 50% in size
L3MBTL1 block – inhibitors of human L3MBTL1. Q9Y468. AlphaScreen L3MBTL1–H3K9me1 peptide binding. Potency, µM (series often up to 57.1 µM), hits mostly inhibitors. 230,000 tested, 0.66% active; further: nearly all actives have a fitted effect of over 60% in size
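Read-out is AlphaScreen signal from streptavidin donor and nickel chelate acceptor beads (10 ug/mL final each) bridging L3MBTL1 (50 nM) and biotinylated K9-monomethylated H3(1-15) peptide (75 nM), after 30 min compound exposure at room temperature.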
PI5P4Ka inh – PI5P4K alpha (human) kinase inhibition. PI5P4Kalpha enzyme, ADP-Glo luminescence, 60 min; active compounds read low. max response, %. 330,000 tested, 1.2% active. AID 652105; active means max response of -50% or lower; inconclusive means between -30% and -50%; inactive means -30% or higher; further: value at the top dose of about 77 µM
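Compounds were pin-transferred onto PI5P4Kalpha and substrate in HEPES pH 7.4 buffer with EGTA, CHAPS and 5% DMSO. ATP (5 microM final) started the reaction, which ran 60 minutes at room temperature before ADP-Glo detection.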
HP1b binding inh – inhibitors of HP1-beta chromodomain binding to methylated histone tails | P83916 | AlphaScreen HP1-beta / biotin-H3K9me3 peptide binding | Potency, µM (series often up to 114 µM), actives largely listed as inhibitors | 390,000 tested, 0.56% active | AID 540317; further: nearly all actives have a fitted effect of over 70% in size
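Compound inhibition of the preformed complex between 50 nM HP1-beta and 50 nM biotinylated H3K9me3 peptide was read by AlphaScreen. Buffer was PBS pH 7.4 with 0.01% Tween-20. Incubations ran 30 min at room temperature, with 10 ug/mL donor/acceptor beads.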
BAZ2B block – blocks human BAZ2B | AlphaScreen BAZ2B-H3K14Ac peptide displacement | Potency, µM (top dose mostly 114 µM), hits mostly inhibitors | 360,000 tested, 4.4% active | AID 504333; further: nearly all actives have a fitted effect of over 60% in size
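BAZ2B 50 nM plus b-H3(5-23)K14Ac 50 nM, PBS pH 7.4/0.01% Tween-20, 30 min RT; compound added (max 110 uM), 30 min RT; streptavidin donor/Ni-chelate acceptor beads 10 ug/mL final, 20 min dark; AlphaScreen read.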
Numbers stand for hits. Unless noted, the call rests on the fitted dose curve; in most records, active means well fitted inhibition curve with a large enough effect; inconclusive means small, poorly fitted or top-dose-only effect; inactive means no such curve, though single readings can be large or run the other way.

Results for Nc1ccc2cc3ccccc3cc2c1 ?
JMJD2A Tudor inh: inconclusive; PI5P4Ka inh: inactive; HP1b binding inh: inactive

What do the screens show for `COC(c1ccc(Cl)cc1)(c1ccc(Cl)cc1)C(Oc1nc(C)cc(C)n1)C(=O)O` (configuration not stated)?
JMJD2A Tudor inh: inactive; L3MBTL1 block: inactive; PI5P4Ka inh: inactive; HP1b binding inh: inactive; BAZ2B block: inactive

How did CCCN1C/C(=C/c2ccc3c(c2)OCO3)C(=O)/C(=C/c2ccc3c(c2)OCO3)C1 do in these assays?
JMJD2A Tudor inh: 22µM; JMJD2E inh: 10µM; L3MBTL1 block: inactive; PI5P4Ka inh: inactive; HP1b binding inh: inconclusive; BAZ2B block: 50µM

How did O=C(O)c1ccc(CN2C(=O)c3ccc(Oc4ccc([N+](=O)[O-])cc4)cc3C2=O)cc1 do in these assays?
JMJD2A Tudor inh: inactive; L3MBTL1 block: inactive; PI5P4Ka inh: inactive; HP1b binding inh: inactive; BAZ2B block: inactive

How did O=C(NNC(=S)NC(=O)c1ccccc1[N+](=O)[O-])c1ccccc1O do in these assays?
JMJD2A Tudor inh: 89.1µM; JMJD2E inh: inconclusive; L3MBTL1 block: inconclusive; PI5P4Ka inh: inactive; HP1b binding inh: inactive; BAZ2B block: inconclusive

What do the screens show for `COc1ccccc1N1C(=O)CC(Sc2n[nH]c(-c3cccc(C)c3)n2)C1=O` (configuration not stated)?
JMJD2A Tudor inh: 2.8µM; JMJD2E inh: inactive; L3MBTL1 block: inactive; PI5P4Ka inh: inactive; HP1b binding inh: inconclusive; BAZ2B block: inactive

Results for CCCCC1=CC2=CC(=O)C(C)(OC(=O)CC)C(=O)C2=CN1c1ccc(OC)cc1 (configuration not stated) ?
JMJD2A Tudor inh: inconclusive; JMJD2E inh: inconclusive; PI5P4Ka inh: inactive; HP1b binding inh: inactive; BAZ2B block: inactive

How did CC(=O)c1sc2c(c1C)c(=O)n(-c1ccc(Cl)cc1)c(=O)n2Cc1ccc(Cl)cc1 do in these assays?
JMJD2A Tudor inh: inactive; HP1b binding inh: inactive; BAZ2B block: inactive

What do the screens show for `CCOc1ccc(Cl)cc1/C=N/NC(=O)c1ccccc1`?
JMJD2A Tudor inh: inactive; JMJD2E inh: inactive; L3MBTL1 block: inactive; PI5P4Ka inh: inactive; HP1b binding inh: inactive; BAZ2B block: inactive

What do the screens show for `CNC(=O)c1c(C)[nH]c(=S)c(C#N)c1-c1ccco1`?
JMJD2A Tudor inh: 18µM; JMJD2E inh: 32µM; L3MBTL1 block: inactive; PI5P4Ka inh: inconclusive; HP1b binding inh: inconclusive; BAZ2B block: inconclusive

How did O=C(Nc1cccc([N+](=O)[O-])c1)N1CCN(c2ccccc2)CC1 do in these assays?
JMJD2A Tudor inh: inactive; JMJD2E inh: inactive; L3MBTL1 block: inactive; PI5P4Ka inh: inactive; HP1b binding inh: inactive; BAZ2B block: inconclusive

What do the screens show for `COc1ccc(/C=C/c2ccc(=O)n(Cc3ccccc3)n2)cc1`?
JMJD2A Tudor inh: inconclusive; JMJD2E inh: inconclusive; L3MBTL1 block: inactive; PI5P4Ka inh: -51.1; HP1b binding inh: inactive; BAZ2B block: inactive

Results for C[N+](C)(C)C(Cc1c[nH]c2ccccc12)C(=O)[O-] (configuration not stated) ?
JMJD2E inh: inactive; BAZ2B block: inactive

How did O=C1CCCc2c1cc(C(=O)Nc1ccc(Br)cn1)c(=O)n2-c1ccccc1 do in these assays?
JMJD2A Tudor inh: 79µM; JMJD2E inh: inconclusive; L3MBTL1 block: inactive; PI5P4Ka inh: inactive; HP1b binding inh: inactive; BAZ2B block: inactive

Results for COc1cc2c(cc1OC)CN(c1ccc(F)cc1[N+](=O)[O-])CC2 ?
JMJD2A Tudor inh: 50.1µM; PI5P4Ka inh: inactive; HP1b binding inh: inconclusive; BAZ2B block: 39.8µM

How did N#C/C(=C\c1c[nH]c2ccccc12)C(=O)c1ccc(O)c(O)c1 do in these assays?
JMJD2E inh: 2.24µM

Results for CCNC(=O)C1(C)CCN(C(=O)c2cccc(Cl)c2)C1 (configuration not stated) ?
PI5P4Ka inh: inactive

How did CC(C)c1ccc(S(=O)(=O)/N=C2/C=C(Sc3ncn[nH]3)C(=O)c3ccccc32)cc1 do in these assays?
JMJD2A Tudor inh: 7.1µM; JMJD2E inh: inactive; L3MBTL1 block: inconclusive; PI5P4Ka inh: -79; HP1b binding inh: 18µM; BAZ2B block: 45µM

Results for O=C(N/N=C/c1cc(Cl)cc([N+](=O)[O-])c1O)NC12CC3CC(CC(C3)C1)C2 ?
JMJD2A Tudor inh: 50.1µM; JMJD2E inh: inactive; L3MBTL1 block: inactive; PI5P4Ka inh: -69.0; HP1b binding inh: inconclusive; BAZ2B block: 8.91µM

Results for Cc1ccc(-c2csc3nc(SCC(=O)Nc4ccc(Cl)c(C(=O)O)c4)[nH]c(=O)c23)cc1 ?
JMJD2A Tudor inh: inactive; PI5P4Ka inh: -78; HP1b binding inh: inactive; BAZ2B block: inconclusive

Results for COCCNC(=O)C(c1ccc(O)cc1)N(Cc1ccco1)C(=O)CCC(=O)Nc1ccccn1 (configuration not stated) ?
JMJD2A Tudor inh: inactive; PI5P4Ka inh: inactive; HP1b binding inh: inactive; BAZ2B block: inactive

Results for NN/C(=C\[N+](=O)[O-])Nc1ccc(Cl)cc1 ?
JMJD2A Tudor inh: inconclusive; JMJD2E inh: inactive; L3MBTL1 block: inactive; PI5P4Ka inh: inactive; HP1b binding inh: inactive; BAZ2B block: inconclusive

Results for CCN(CCCNC(=O)c1ccc(Sc2ccc(F)cc2)c(NC(C)=O)c1)c1ccccc1 ?
JMJD2A Tudor inh: 56µM; HP1b binding inh: inactive; BAZ2B block: inconclusive

Results for O=[N+]([O-])c1cccc(N=Cc2ccccc2)c1 ?
JMJD2A Tudor inh: inactive; PI5P4Ka inh: inactive; HP1b binding inh: inactive

Results for CCOC(=O)c1cccc(NC(=O)CCNS(=O)(=O)c2ccc3c(c2)CCN3C(=O)CC)c1 ?
JMJD2A Tudor inh: inactive; JMJD2E inh: inactive; L3MBTL1 block: inactive; PI5P4Ka inh: inactive; HP1b binding inh: inactive; BAZ2B block: inactive

How did COc1cccc(Nc2nc(C#N)nc(NC3CCCC3)n2)c1 do in these assays?
JMJD2A Tudor inh: inactive

What do the screens show for `COC(=O)c1ccc(-c2ccc(C3C4C=CCC(C)C4C(=O)N3Cc3ccccc3)c(F)c2)cc1` (configuration not stated)?
JMJD2A Tudor inh: inactive; HP1b binding inh: inactive

What do the screens show for `CCOc1ccc(CN2CCc3nc(Nc4ccc(OC)cc4OC)ncc3C2)cc1`?
JMJD2A Tudor inh: 50µM; HP1b binding inh: inactive; BAZ2B block: inactive

What do the screens show for `CC(=O)c1ccc(N2CCN(C(=O)Cn3ncc4c3-c3ccccc3OC4)CC2)cc1`?
JMJD2A Tudor inh: inactive; HP1b binding inh: inactive; BAZ2B block: inactive

What do the screens show for `O=C(N/N=C/c1ccc(O)cc1O)c1ccncc1`?
JMJD2A Tudor inh: 56µM; PI5P4Ka inh: inactive; HP1b binding inh: inactive; BAZ2B block: 32µM

Screens deposited in PubChem BioAssay by National Center for Advancing Translational Sciences (NCATS).
